Screening data deposited in PubChem by National Center for Advancing Translational Sciences (NCATS).
Pf growth 96h: P. falciparum growth inhibition at 96 hour, primary screen for plastid delayed-death inhibitors; Potency, µM (titrated, usually from 28.7 µM), for inactives: top-dose activity change, negative = inhibition, usual class: inhibitors; P. falciparum luciferase reporter growth, 96 h; 320,000 tested, 6.9% active; also: potency is read from the fitted curve at half-maximal effect; % is scaled to controls: 0 for no effect and ±100 for the full control effect
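Two parasite generations (96 h, 37 C, 5% CO2) of compound exposure in infected erythrocytes (0.05% parasitemia, 2% hematocrit). Luciferase-reporter P. falciparum; decreased luminescence indicates inhibited growth, aimed at apicoplast-acting delayed death.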
Pf growth 48h: inhibits P. falciparum growth in the first generation, 48 h | P. falciparum luciferase growth in erythrocytes, 48 h | Potency, µM (doses to about 28.7 µM), for inactives: at the highest dose activity change, negative = inhibition, most hits filed as inhibitors | 310,000 tested, 5.9% active; also: potency is read from the fitted curve at half-maximal effect; % is scaled to controls: 0 for no effect and ±100 for the full control effect
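Cell-based growth assay: transgenic P. falciparum expressing firefly luciferase, cultured in red cells within RPMI 1640 containing 0.5% w/v Albumax, 24 mM bicarbonate and gentamycin. A drop in luciferase activity indicates inhibition.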
Shiga inhibitor: blocks Shiga toxin action in Vero cells; Vero cells, Shiga toxin protein synthesis inhibition reporter; inhibition, % at 38.7 µM; 290,000 tested, 9.2% active; in the data active = inhibition mostly above about 28%, no sharp cut-off; inactive = mostly below about 43%; also: 0% is about no effect
Sm TGR block: blocks Schistosoma mansoni thioredoxin glutathione reductase | purified TGR, DTNB reduction, TNB absorbance 405 nm | 360,000 tested, 3% active | AID 485364 | Q962Y6 | Potency, µM (doses to about 114 µM), for inactives: at the highest dose activity change, negative = inhibition, hits mostly inhibitors; also: potency is read from the fitted curve at half-maximal effect; % is scaled to controls: 0 for no effect and ±100 for the full control effect; nearly all actives have a fitted effect of over 60% in size
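First, TGR (20 nM dispensed) and NADPH were mixed with compound. Second, a 15 min room-temperature incubation followed. Third, further NADPH and then DTNB were added to start the reaction. Finally, TNB absorbance was monitored kinetically.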
CHX counter: counter-screen hit for Shiga toxin inhibitors, cycloheximide; cell reporter, cycloheximide protein synthesis inhibition counterscreen; max response, %; 300,000 tested, 12% active; in the data active = max response mostly above about 13%, no sharp cut-off; inactive = mostly below about 14%; also: read at 38.3 µM for the half of the compounds with a filed dose; 0% is about no effect
NS1 inh: influenza NS1 inhibition; Potency, µM (titrated, usually from 46.1 µM), inactives show at the highest dose activity, positive = more growth; 270,000 tested, 0.4% active; AID 2326; calls by dose curve; also: potency is read from the fitted curve at half-maximal effect; actives are rising curves; nearly all actives have a fitted effect of over 50% in size
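Growth recovery, yeast-based: influenza A NS1 expressed in S. cerevisiae causes slow growth, and suppressors are detected by OD600. The parent strain without NS1 is used as positive control.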
Starred values were filed as active, the others as inactive; ? = inconclusive; · = no result given; [ ] = another dose, or the depositor's remark. Compounds with a hit are over-represented: about 21% of the library has one in this group of screens. Unless noted, calls follow the shape of the dose curve; as a rule, active = well fitted curve in the direction sought with a large enough effect; inconclusive = small, poorly fitted or top-dose-only effect, or another doubt; inactive = no such curve, though single readings can be large; an effect the other way counts as inactive or inconclusive.

SMILES	Pf growth 96h	Pf growth 48h	Shiga inhibitor	Sm TGR block	CHX counter	NS1 inh
O=c1[nH]ncc(N/N=C\c2cccnc2)c1Cl	33%	13%	17	6%	-3	4%
Cn1cc(CNCC2CCCO2)c(-c2ccc(Oc3ccccc3)cc2)n1 (centres undefined)	-27%	?	-16	0%	0	3%
CCc1sc(NC(=O)C(C)C)nc1-c1ccccc1	0%	-13%	-7	6%	2	-17%
O=C(NCc1ccccc1)[C@]1(C(F)(F)F)C[C@H](CCCO)CCCO1	·	·	2	·	-1	·
CC1=NN(c2ccccc2)C(=O)/C1=C/c1c(O)n(-c2ccc(F)c(Cl)c2)[nH]c1=O	?	-1%	19	-3%	17*	-6%
COc1cc(/C=C2\SC(c3ccc(C)cc3)=NC2=O)cc(OC)c1O	?	?	-15	-26%	-1	25%
COCCn1c(N)c(N(Cc2ccccc2)C(=O)c2ccc3ccccc3c2)c(=O)[nH]c1=O	?	10µM*	12	-2%	-2	·
COc1cccc(NC(=O)CN(C)C(=O)c2cc(-c3ccccc3)nc3ccccc23)c1	?	?	·	-2%	·	·
COc1cccc(-c2ccc(SCC(=O)N3CCOCC3)nn2)c1	-10%	20%	22	1%	2	·
CCOc1cnc(-c2ccc(OC)cc2)o1	78%	80%	55*	25%	15*	-1%
CC(C)=N[C@H](C(=O)O)C(C)(C)S	·	·	·	·	·	-4%
COc1ccc(-n2c(=O)c(CCC(=O)N3CCN(c4ccccc4O)CC3)nc3ccccc32)cc1	8.3µM*	3.7µM*	·	-1%	·	·
COc1ccccc1OCC(=O)Nc1nc(C)c(C)s1	?	174%	91*	-20%	27*	-17%
O=C(Nc1ccc(Nc2ccccc2)cc1)c1cccc(F)c1	?	61%	117*	0%	36*	-43%
CCCCCC(=O)N/N=C/c1ccc([N+](=O)[O-])o1	·	·	28	40µM*	9	·
COc1cc(NCC[C@@H]2CCCCN2)c2ncccc2c1	·	·	·	·	·	2%
Cc1ccc(O)c(-c2cc(C(=O)Nc3ccc(S(=O)(=O)N4CC(C)OC(C)C4)cc3)[nH]n2)c1 (centres undefined)	292%	0.52µM*	-9	2%	5	-33%
Cn1ncc(S(=O)(=O)Cc2ccccc2)c(Cl)c1=O	1%	-4%	19	0.16µM*	9	-67%
Oc1c(C=C2N=c3ccccc3=N2)sc(=S)n1-c1ccc(F)cc1	?	-26%	13	-2%	0	-8%
O=[N+]([O-])c1cccc(/C=C/c2ccccn2)c1	228%	146%	54*	4%	29*	-8%
Cc1ccc(-n2c(-c3ccco3)nc3nc4ccccc4nc32)cc1	?	-8%	-17	?	-5	4%
O=C(O)/C=C/C(=O)Nc1ccc(Cl)cc1C(=O)c1ccccc1	?	?	3	22µM*	-1	5%
Cc1ccc(NC(=S)Nc2ccc(F)cc2)c(C)c1	123%	-10%	19	-2%	10	·
O=C(Nc1cccc(-c2cccc(F)c2)c1)C1CCN(CC2CCOC2)CC1 (centres undefined)	27%	?	-7	2%	-4	4%
COC(C)(C)[C@@H](O)COc1c2ccoc2cc2oc(=O)ccc12	25%	6%	·	-5%	·	·
SMILES	Pf growth 96h	Pf growth 48h	Shiga inhibitor	Sm TGR block	CHX counter	NS1 inh
COc1ccc(C)cc1NC(=O)CCS(=O)(=O)c1cc2c3c(c1)CCN3C(=O)CC2	·	·	·	-1%	·	·
CCOC(=O)c1ccc(N2Cc3ccccc3C2=N)cc1	69%	·	126*	-1%	34*	-6%
Cc1ccc(S(=O)(=O)N2CCOCC2)cc1NC(=O)CN1CCC(Cc2ccccc2)CC1	3.7µM*	13µM*	-4	·	-3	-8%
COC(=O)c1cc(NC(=O)C2COc3ccccc3O2)ccc1Cl (centres undefined)	?	?	53*	-8%	21*	-63%
Cc1ccccc1-c1ncc(CN2CCN(C3CCCCC3)C(CCO)C2)cn1 (centres undefined)	-35%	6%	16	3%[57.1 µM]	22*	1%
COc1ccc(S(=O)(=O)N2CCCN(C)CC2)cc1	0%	37%	3	40µM*	-2	0%
O=C(O)C1CCN(S(=O)(=O)c2cccc3cccnc23)CC1	-1%	23%	13	8%	-3	-5%
O=C(CCc1nc(-c2ccc(Cl)cc2)no1)NC1CCCCC1	0%	26%	-6	4%	-4	-8%
COc1ccc(NC(=O)CC2Oc3ccc(C)cc3NC2=O)cc1 (centres undefined)	?	·	-9	-4%	-8	-1%
COc1cc(NC(=O)N2CCC(CN3CCOCC3)CC2)cc(OC)c1OC	·	·	·	4%	·	·
